About 83,000 compounds went through this panel and 20% of them were active in at least one assay; those are over-represented in the sample as a whole.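 Plates (96-well) were seeded with cells, treated with compound at one concentration, and incubated for 48 hours before percent growth was determined.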 Calls of active or inactive are those of the source. How the source made its calls: active means growth percent below 10; inactive means the rest.
What was measured:
Test in all cases: NCI-60 one-dose screen, 48 h (100 = growth as untreated, 0 = no growth, -100 = all killed)
Conditions in all cases: 10 µM unless noted
NCI-H23 lung = system: NCI-H23 lung
NCI-H226 lung = system: NCI-H226 lung
NCI-H322M lung = system: NCI-H322M lung
HOP-62 NSCLC = system: HOP-62 NSCLC
NCI-H460 lung = system: NCI-H460 lung
HOP-92 NSCLC = system: HOP-92 NSCLC
NCI-H522 lung = system: NCI-H522 lung
A549/ATCC NSCLC = system: A549/ATCC NSCLC
786-0 renal = system: 786-0 renal
COLO 205 colon = system: COLO 205 colon
DU-145 prostate = system: DU-145 prostate
K-562 leukemia = system: K-562 leukemia
MALME-3M melanoma = system: MALME-3M melanoma
MDA-MB-231 breast = system: MDA-MB-231 breast
RXF 393 renal = system: RXF 393 renal
SF-268 CNS = system: SF-268 CNS
SF-295 CNS = system: SF-295 CNS
SF-539 CNS = system: SF-539 CNS
UACC-257 melanoma = system: UACC-257 melanoma
M14 melanoma = system: M14 melanoma

Measured: growth

O=C(CCl)Nc1ccc2c(Nc3cc(O)ccc3Cl)ncnc2c1
active: NCI-H23 lung -74% | NCI-H226 lung -35% | NCI-H322M lung 5.63% | HOP-62 NSCLC -63.5% | NCI-H460 lung -54.8% | HOP-92 NSCLC -85% | NCI-H522 lung -65.8% | A549/ATCC NSCLC -56.9% | 786-0 renal -89.8% | COLO 205 colon -51.9% | DU-145 prostate -89.1% | K-562 leukemia -36% | MALME-3M melanoma -86.4% | MDA-MB-231 breast -84.5% | RXF 393 renal -88.6% | SF-268 CNS -56.1% | SF-295 CNS -77.1% | SF-539 CNS -94% | UACC-257 melanoma -11.5% | M14 melanoma -77.1%

CN(C)c1ccc(/C=C/C(=O)c2ccccc2)cc1
inactive: NCI-H23 lung 97.8% | NCI-H226 lung 99.9% | NCI-H322M lung 98.4% | HOP-62 NSCLC 81% | NCI-H460 lung 105% | HOP-92 NSCLC 88% | NCI-H522 lung 60.3% | A549/ATCC NSCLC 65.4% | 786-0 renal 88.8% | COLO 205 colon 93.7% | DU-145 prostate 95.9% | K-562 leukemia 32% | MALME-3M melanoma 82.5% | MDA-MB-231 breast 103% | RXF 393 renal 93.8% | SF-268 CNS 89.7% | SF-295 CNS 92.7% | SF-539 CNS 89.3% | UACC-257 melanoma 62.9% | M14 melanoma 76%

O=C(CN1CCN(c2cc3c(cc2F)c(=O)c(C(=O)O)cn3C2CC2)CC1)N/N=C/c1ccncc1
inactive: NCI-H23 lung 102% | NCI-H226 lung 100% | NCI-H322M lung 96.3% | HOP-62 NSCLC 92.2% | NCI-H460 lung 106% | HOP-92 NSCLC 94.1% | NCI-H522 lung 96.5% | A549/ATCC NSCLC 86.8% | 786-0 renal 90.8% | COLO 205 colon 108% | DU-145 prostate 106% | K-562 leukemia 91.7% | MALME-3M melanoma 103% | MDA-MB-231 breast 98.4% | RXF 393 renal 110% | SF-268 CNS 92.8% | SF-295 CNS 96.6% | SF-539 CNS 95.6% | UACC-257 melanoma 87.9% | M14 melanoma 96.1%

CC(=O)Nc1c(Cl)cc(Cl)c2c1Cc1cc([N+](=O)[O-])ccc1-2
inactive: NCI-H23 lung 94.6% | NCI-H226 lung 113% | NCI-H322M lung 99% | HOP-62 NSCLC 90.5% | NCI-H460 lung 86.6% | HOP-92 NSCLC 100% | NCI-H522 lung 91.9% | A549/ATCC NSCLC 82.4% | 786-0 renal 75.7% | COLO 205 colon 93.4% | DU-145 prostate 104% | K-562 leukemia 90.2% | MALME-3M melanoma 107% | MDA-MB-231 breast 83.6% | RXF 393 renal 85.3% | SF-268 CNS 95.5% | SF-295 CNS 113% | SF-539 CNS 61.1% | UACC-257 melanoma 107% | M14 melanoma 100%

O=C1NC(=O)c2c1c1c3ccccc3[nH]c1c1oc3ccc(F)cc3c21
inactive: NCI-H23 lung 61.9% | NCI-H226 lung 54% | NCI-H322M lung 50.7% | HOP-62 NSCLC 64.8% | NCI-H460 lung 52.9% | HOP-92 NSCLC 70.1% | NCI-H522 lung 50.4% | A549/ATCC NSCLC 86% | 786-0 renal 90.3% | COLO 205 colon 79.4% | DU-145 prostate 77.4% | K-562 leukemia 78.4% | MALME-3M melanoma 48.6% | MDA-MB-231 breast 77.9% | RXF 393 renal 69.1% | SF-268 CNS 79.5% | SF-295 CNS 71% | SF-539 CNS 64.3% | UACC-257 melanoma 95.1% | M14 melanoma 45.1%

O=[N+]([O-])/C(=C\c1ccco1)c1ccccc1Cl
active: 786-0 renal 9.35%
inactive: NCI-H23 lung 92.3% | NCI-H226 lung 90.3% | NCI-H322M lung 80.2% | HOP-62 NSCLC 76.2% | NCI-H460 lung 68.1% | HOP-92 NSCLC 33.2% | NCI-H522 lung 23.2% | A549/ATCC NSCLC 62.3% | COLO 205 colon 82.8% | DU-145 prostate 86.1% | K-562 leukemia 67.9% | MALME-3M melanoma 80.6% | MDA-MB-231 breast 87.9% | RXF 393 renal 67.1% | SF-268 CNS 87% | SF-295 CNS 102% | SF-539 CNS 91.7% | UACC-257 melanoma 66.7% | M14 melanoma 66.2%

O=C1c2cccnc2C(=O)c2c1c(C(=O)OCCCN1CCCCC1)c1ccccn21
active: NCI-H23 lung -48.5% | NCI-H226 lung -18.4% | NCI-H322M lung -18.1% | HOP-62 NSCLC -31.9% | NCI-H460 lung -63.3% | HOP-92 NSCLC -8.21% | NCI-H522 lung -80% | A549/ATCC NSCLC -63.8% | 786-0 renal -62.6% | COLO 205 colon -79% | DU-145 prostate -86.8% | K-562 leukemia -28.5% | MALME-3M melanoma -78.2% | MDA-MB-231 breast -8.94% | RXF 393 renal -64.2% | SF-268 CNS -15.3% | SF-295 CNS -13.9% | SF-539 CNS -9.46% | UACC-257 melanoma -38.4% | M14 melanoma -83.5%

CCCCCCNc1nc(NCCCCCC)c2[nH]c(NCCCCCC)nc2n1
inactive: NCI-H23 lung 48.2% | NCI-H226 lung 92.1% | HOP-62 NSCLC 75.7% | NCI-H460 lung 48.1% | 786-0 renal 68.2% | DU-145 prostate 84.6% | MALME-3M melanoma 60.8% | RXF 393 renal 81% | SF-268 CNS 52.5% | SF-295 CNS 70.3% | SF-539 CNS 82.6% | UACC-257 melanoma 104% | M14 melanoma 79.5%
active: NCI-H322M lung 1.94% | HOP-92 NSCLC -12.9% | NCI-H522 lung -42% | A549/ATCC NSCLC 7.63% | COLO 205 colon -2.12% | K-562 leukemia -19.2% | MDA-MB-231 breast -2.45%

CCOC(=O)C1=C(c2ccccc2)N=c2s/c(=C/c3ccc(Br)cc3)c(=O)n2C1c1ccc(O)cc1 (stereo not given)
inactive: NCI-H23 lung 95.4% | NCI-H226 lung 86.6% | NCI-H322M lung 91.9% | HOP-62 NSCLC 105% | NCI-H460 lung 94.1% | HOP-92 NSCLC 71.2% | NCI-H522 lung 87.9% | A549/ATCC NSCLC 80.2% | 786-0 renal 77.4% | COLO 205 colon 118% | DU-145 prostate 95.5% | K-562 leukemia 77.6% | MALME-3M melanoma 94.3% | MDA-MB-231 breast 81.6% | RXF 393 renal 102% | SF-268 CNS 83.8% | SF-295 CNS 95.6% | SF-539 CNS 97.9% | UACC-257 melanoma 86.9% | M14 melanoma 87.2%

N#CCC1=NC(c2cccs2)=Nc2ccccc2S1
inactive: NCI-H23 lung 94.6% | NCI-H226 lung 82.4% | NCI-H322M lung 101% | HOP-62 NSCLC 89.6% | NCI-H460 lung 97.7% | HOP-92 NSCLC 71.7% | NCI-H522 lung 57.4% | A549/ATCC NSCLC 96% | 786-0 renal 98.6% | COLO 205 colon 107% | DU-145 prostate 109% | K-562 leukemia 86.5% | MALME-3M melanoma 99% | MDA-MB-231 breast 90.1% | RXF 393 renal 105% | SF-268 CNS 94% | SF-295 CNS 103% | SF-539 CNS 101% | UACC-257 melanoma 94.4% | M14 melanoma 94%

CC(C)c1ccc(NC(=O)Nc2ccc(NC(=O)c3ccccc3N)cc2)cc1
active: 786-0 renal 8.19% | RXF 393 renal -25.1% | SF-295 CNS -27.3%
inactive: NCI-H23 lung 59.5% | NCI-H226 lung 74.3% | NCI-H322M lung 55% | HOP-62 NSCLC 22.6% | NCI-H460 lung 22.7% | HOP-92 NSCLC 74.2% | NCI-H522 lung 26.8% | A549/ATCC NSCLC 50% | COLO 205 colon 61.8% | DU-145 prostate 79.2% | K-562 leukemia 18.2% | MALME-3M melanoma 72.9% | MDA-MB-231 breast 50.1% | SF-268 CNS 51.8% | SF-539 CNS 30.1% | UACC-257 melanoma 58.6% | M14 melanoma 34%

COc1ccc(-c2cc(-c3ccc(OC)cc3)nc(NCCCNc3ccnc4cc(Cl)ccc34)n2)cc1
inactive: NCI-H23 lung 81.3% | NCI-H226 lung 70.5% | NCI-H322M lung 98.4% | HOP-62 NSCLC 87.4% | HOP-92 NSCLC 55.9% | NCI-H522 lung 87.4% | A549/ATCC NSCLC 17.8% | MDA-MB-231 breast 76.7% | RXF 393 renal 24.2% | SF-268 CNS 85.3% | SF-295 CNS 83.8% | SF-539 CNS 63.4% | UACC-257 melanoma 46.2% | M14 melanoma 33.3%
active: NCI-H460 lung -39.5% | 786-0 renal -88.6% | COLO 205 colon 2.44% | DU-145 prostate -2.21% | K-562 leukemia -14.3% | MALME-3M melanoma -75.6%

COc1ccc(-c2cc(C(=O)N3N=C(c4ccc(N)cc4)CC3c3ccccc3)c3ccccc3n2)cc1 (stereo not given)
inactive: NCI-H23 lung 56.7% | NCI-H226 lung 77.3% | NCI-H322M lung 47.1% | HOP-62 NSCLC 30.6% | NCI-H460 lung 18.2% | HOP-92 NSCLC 34.5% | NCI-H522 lung 23.7% | A549/ATCC NSCLC 39.4% | 786-0 renal 37.3% | COLO 205 colon 10.8% | DU-145 prostate 21.8% | K-562 leukemia 19.8% | MALME-3M melanoma 54.6% | MDA-MB-231 breast 62.9% | RXF 393 renal 51.1% | SF-268 CNS 51.5% | SF-539 CNS 13.4% | UACC-257 melanoma 47.2% | M14 melanoma 17.2%
active: SF-295 CNS 6.86%

C=CCOC(=O)C1=C(C)NC(=O)NC1c1c(Cl)n(C)c2ccccc12 (stereo not given)
inactive: NCI-H23 lung 88.3% | NCI-H226 lung 97.8% | NCI-H322M lung 96.9% | HOP-62 NSCLC 92.9% | NCI-H460 lung 106% | HOP-92 NSCLC 55.3% | NCI-H522 lung 93.3% | A549/ATCC NSCLC 103% | 786-0 renal 91.3% | COLO 205 colon 111% | DU-145 prostate 107% | K-562 leukemia 106% | MALME-3M melanoma 105% | MDA-MB-231 breast 96% | RXF 393 renal 100% | SF-268 CNS 95.4% | SF-295 CNS 99.4% | SF-539 CNS 93.5% | UACC-257 melanoma 99.4% | M14 melanoma 95.3%

C[N+](C)(C/C=C/c1ccccc1)Cc1ccccc1
inactive: NCI-H23 lung 85.2% | NCI-H226 lung 93.1% | NCI-H322M lung 89.7% | HOP-62 NSCLC 96.7% | NCI-H460 lung 102% | HOP-92 NSCLC 104% | NCI-H522 lung 90.7% | A549/ATCC NSCLC 94.4% | 786-0 renal 99.1% | COLO 205 colon 104% | DU-145 prostate 102% | K-562 leukemia 110% | MALME-3M melanoma 86.8% | MDA-MB-231 breast 102% | RXF 393 renal 99.2% | SF-268 CNS 90.3% | SF-295 CNS 93.5% | SF-539 CNS 93.9% | UACC-257 melanoma 97.7% | M14 melanoma 85.6%

Source: PubChem BioAssay (NCI)
